Test results: PubChem BioAssay
Calls of active or inactive are those of the source.

Assays:
[1] = E. coli DRC41 culture turbidity changes, primary screen, E. coli filamentation inducer project, strain DRC41, OD650, 48 h (AID 1152);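 also: E. coli MC1000 strain DRC41 lacking acrAB efflux pump and sulA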; conditions: E. coli DRC41 (acrAB sulA), higher = more signal, called active from +8 up or from −8 down
[2] = small-molecule binders of probe aLefty1, primary screen, biochemical, small-molecule microarray, 635/667 nm fluorescence (AID 1153); conditions: higher = more signal;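 also: score merges spot fluorescence with signal-to-noise ratio from the scanned slide images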
[3] = PSAC antagonists in infected red cells, primary screen, cell-based, P. falciparum Indochina, OD700, 1 h (AID 1154); conditions: P. falciparum Indochina infected RBC osmotic lysis, higher = more signal, called active from +8 up or from −8 down
[4] = PSAC antagonists in infected red cells, primary screen, cell-based, P. falciparum Indochina, OD700, 2 h (AID 1155);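 also: lysis reports solute entry through the parasite surface anion channel PSAC; channel blockers reduce lysis of infected cells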; conditions: P. falciparum Indochina infected erythrocytes, osmotic lysis OD700; higher = more signal, called active from +8 up or from −8 down
[5] = osmotic lysis modulators in infected erythrocytes, primary screen, PSAC antagonist project, cell-based, P. falciparum Indochina, OD700, 3 h (AID 1156); conditions: higher = more signal, called active from +8 up or from −8 down
[6] = PSAC antagonists in infected red cells, primary screen, cell-based, P. falciparum Indochina, OD700, 18 h (AID 1157); conditions: P. falciparum Indochina infected erythrocytes, osmotic lysis OD700, 18 h; higher = more signal, called active from +8 up or from −8 down
[7] = modulators of S6 phosphorylation in cells, primary screen, cell-based, A549, cytoblot, luminescence, serum-stimulated (AID 1158); conditions: A549 phospho-S6 cytoblot, 5 h, higher = more signal;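 also: serum-stimulated A549 lung adenocarcinoma cells; signal is phosphorylated S6 detected by cytoblot immunostaining with HRP secondary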
[8] = target: NADPH oxidase 2 (Homo sapiens) (UniProt P04839); assay: NOX2-dependent H2O2 signal modulators, primary screen, NOX inhibitor project, cell-based, HEK293-NOX2, PMA-stimulated, Amplex Red fluorescence (AID 1159); conditions: 45 min, higher = more signal, called active from +8 up or from −8 down; also: test concentration not given here
[9] = target: NADPH oxidase 4 (Homo sapiens) (UniProt Q9NPH5); assay: NOX4-dependent H2O2 signal modulators, primary screen, NOX inhibitor project, cell-based, HEK293-NOX4, tetracycline-induced, Amplex Red fluorescence (AID 1160); conditions: 45 min, higher = more signal, called active from +8 up or from −8 down
[10] = target: NADPH oxidase 5 (Homo sapiens) (UniProt Q96PH1); assay: NOX5-dependent H2O2 signal modulators, primary screen, NOX inhibitor project, cell-based, HEK293-NOX5, Amplex Red fluorescence (AID 1161); conditions: HEK293-NOX5, ionomycin, 45 min, higher = more signal
[11] = A549 cell viability effects, profiling panel, calcein-AM fluorescence, 48 h, basal (AID 1162); conditions: higher = more signal; also: test concentration not given here
[12] = adipocyte viability effects, profiling panel, cell-based, 3T3-L1 adipocytes, calcein-AM fluorescence, 48 h, basal (AID 1163); conditions: 3T3-L1 adipocytes viability, higher = more signal; also: test concentration not given here
[13] = HepG2 cell viability effects, profiling panel, calcein-AM fluorescence, 48 h, basal (AID 1164); conditions: higher = more signal; also: test concentration not given here
[14] = MM1S cell viability effects, profiling panel, calcein-AM fluorescence, 48 h, basal (AID 1165); conditions: higher = more signal;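 also: viability of MM1S multiple myeloma cells under basal unstimulated conditions; test concentration not given here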
[15] = basal RPMI8226 viability, no added stimulus, profiling panel, cell-based, calcein-AM fluorescence, 48 h, PK04 Diversity Set (AID 1166); conditions: RPMI8226 myeloma viability, higher = more signal;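 also: cells grown under basal conditions without added stimulus; test concentration not given here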
[16] = basal HepG2 mitochondrial membrane potential changes, profiling panel, cell-based, JC-1 fluorescence, 24 h, 100 nL compound (AID 1167); conditions: higher = more signal; also: test concentration not given here
[17] = basal 3T3-L1 adipocyte mitochondrial potential changes, profiling panel, cell-based, JC-1 fluorescence, 3T3-L1 adipocytes, 24 h, 100 nL compound (AID 1168); conditions: JC-1 mitochondrial fluorescence, higher = more signal, called active from +8 up or from −8 down; also: test concentration not given here
[18] = basal RPMI8226 mitochondrial membrane potential changes, profiling panel, cell-based, JC-1 fluorescence, 24 h, 100 nL compound (AID 1169); conditions: RPMI8226 myeloma, JC-1 mitochondrial potential fluorescence, higher = more signal; also: test concentration not given here
[19] = basal MM1S mitochondrial membrane potential changes, profiling panel, cell-based, JC-1 fluorescence, 24 h, 100 nL compound (AID 1170); conditions: higher = more signal; also: test concentration not given here
[20] = A549 lung cancer cell viability effects, profiling panel, resazurin fluorescence, 24 h, PK04 Diversity Set (AID 1171); conditions: higher = more signal, called active from +8 up or from −8 down; also: test concentration not given here

Chain of NADPH oxidase 5 (Homo sapiens) (Q96PH1 whole entry, looked up): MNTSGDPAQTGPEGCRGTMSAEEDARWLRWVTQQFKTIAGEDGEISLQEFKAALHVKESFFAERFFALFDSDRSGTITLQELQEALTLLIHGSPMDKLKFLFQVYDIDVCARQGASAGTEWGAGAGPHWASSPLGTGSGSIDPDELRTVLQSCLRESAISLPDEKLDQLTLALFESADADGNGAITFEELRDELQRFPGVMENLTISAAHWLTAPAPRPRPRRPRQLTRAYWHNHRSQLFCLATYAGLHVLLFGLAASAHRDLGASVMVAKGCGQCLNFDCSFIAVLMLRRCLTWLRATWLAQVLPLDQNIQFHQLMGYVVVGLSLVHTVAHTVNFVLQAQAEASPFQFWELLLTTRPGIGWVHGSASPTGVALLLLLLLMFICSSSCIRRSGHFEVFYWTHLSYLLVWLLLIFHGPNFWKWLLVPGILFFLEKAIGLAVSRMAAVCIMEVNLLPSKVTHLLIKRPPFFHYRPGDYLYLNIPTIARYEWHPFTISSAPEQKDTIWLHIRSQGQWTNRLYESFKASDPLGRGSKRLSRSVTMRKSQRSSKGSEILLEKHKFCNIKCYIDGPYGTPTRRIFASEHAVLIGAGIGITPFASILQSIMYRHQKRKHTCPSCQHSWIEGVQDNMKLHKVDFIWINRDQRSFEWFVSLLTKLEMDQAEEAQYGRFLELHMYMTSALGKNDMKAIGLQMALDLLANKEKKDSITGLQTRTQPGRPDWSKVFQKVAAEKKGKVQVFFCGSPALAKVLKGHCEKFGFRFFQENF
Chain of NADPH oxidase 2 (Homo sapiens) (P04839 whole entry, looked up): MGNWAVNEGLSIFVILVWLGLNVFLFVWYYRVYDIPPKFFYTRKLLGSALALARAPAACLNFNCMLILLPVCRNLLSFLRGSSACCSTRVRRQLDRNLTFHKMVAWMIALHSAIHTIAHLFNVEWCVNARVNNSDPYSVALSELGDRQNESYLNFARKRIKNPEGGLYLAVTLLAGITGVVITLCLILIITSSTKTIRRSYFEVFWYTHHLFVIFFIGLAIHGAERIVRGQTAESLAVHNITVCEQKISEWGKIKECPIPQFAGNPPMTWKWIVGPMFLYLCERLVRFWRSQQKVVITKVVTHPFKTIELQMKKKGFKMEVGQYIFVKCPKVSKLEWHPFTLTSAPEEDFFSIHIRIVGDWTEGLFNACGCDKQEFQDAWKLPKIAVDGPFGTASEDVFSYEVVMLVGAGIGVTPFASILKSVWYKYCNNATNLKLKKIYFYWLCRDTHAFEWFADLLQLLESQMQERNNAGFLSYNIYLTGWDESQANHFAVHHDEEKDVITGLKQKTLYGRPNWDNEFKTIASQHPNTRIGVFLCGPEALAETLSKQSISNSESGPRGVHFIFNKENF
Chain of NADPH oxidase 4 (Homo sapiens) (Q9NPH5 whole entry, looked up): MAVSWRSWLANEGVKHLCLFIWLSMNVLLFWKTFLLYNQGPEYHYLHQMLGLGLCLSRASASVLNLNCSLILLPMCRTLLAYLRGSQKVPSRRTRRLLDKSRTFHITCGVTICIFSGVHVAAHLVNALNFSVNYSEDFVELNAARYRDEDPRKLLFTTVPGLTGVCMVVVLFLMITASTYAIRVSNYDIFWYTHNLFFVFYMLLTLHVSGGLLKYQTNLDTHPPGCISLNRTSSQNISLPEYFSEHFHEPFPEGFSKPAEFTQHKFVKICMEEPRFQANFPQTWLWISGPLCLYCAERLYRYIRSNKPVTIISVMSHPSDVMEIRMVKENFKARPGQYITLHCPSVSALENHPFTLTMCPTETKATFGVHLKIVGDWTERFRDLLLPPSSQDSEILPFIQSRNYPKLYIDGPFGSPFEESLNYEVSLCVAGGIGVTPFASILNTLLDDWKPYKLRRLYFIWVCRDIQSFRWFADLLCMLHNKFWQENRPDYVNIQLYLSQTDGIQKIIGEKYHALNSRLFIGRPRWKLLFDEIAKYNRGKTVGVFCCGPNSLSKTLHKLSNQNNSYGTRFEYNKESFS

SMILES	z-score [1]	composite z-score [2]	z-score [3]	z-score [4]	z-score [5]	z-score [6]	z-score [7]	z-score [8]	z-score [9]	z-score [10]	z-score [11]	z-score [12]	z-score [13]	z-score [14]	z-score [15]	z-score [16]	z-score [17]	z-score [18]	z-score [19]	z-score [20]
CCCCC(O)C1C=CC2C(=O)N(C)C(=O)C2N1Nc1ccccc1 (stereo not given)	-1.37 (inactive)	0.165	-0.242 (inactive)	0.735 (inactive)	0.243 (inactive)	1.17 (inactive)	-1.35	-1.32 (inactive)	-3.48 (inactive)	-2.72	-0.961	-1.89	-0.595	-1.29	-0.419	-1.73	0.64 (inactive)	-0.16	0.402	-0.98 (inactive)
COCCCNC(=O)[C@@]1(Sc2ccc(C)cc2)CC(=O)N(C2CCCCC2)[C@@H]1c1ccc(CO)cc1I	-0.251 (inactive)	-0.649	4.53 (inactive)	0.678 (inactive)	0.0232 (inactive)	0.5 (inactive)	-0.0285	0.625 (inactive)	-0.102 (inactive)	1.43	0.564	-0.363	0.0565	-2.54	-2.33	0.634	-0.201 (inactive)	-0.126	-1.24	0.804 (inactive)
COc1ccc(C#Cc2ccc3c(c2)[C@]2(C(=O)N3)[C@H](c3ccc(OCCO)cc3)N3[C@H](c4ccccc4)[C@H](c4ccccc4)OC(=O)[C@H]3[C@@H]2C(=O)O)cc1	2.24 (inactive)	1.4	-1.39 (inactive)	-2.59 (inactive)	-6.7 (inactive)	-2.58 (inactive)	1.6	-0.922 (inactive)	-1.55 (inactive)	-2.5	0.325	1.33	0.712	-3.1	-4.59	-4	-4.96 (inactive)	-1.19	-1.99	0.721 (inactive)
CN1C(=O)C2C(C1=O)C1C=C(c3ccc(CO)cc3)C2C(c2cccs2)N1C (stereo not given)	0.894 (inactive)	0.186	3.57 (inactive)	1.29 (inactive)	1.43 (inactive)	0.699 (inactive)	-0.105	0.158 (inactive)	-1.96 (inactive)	-0.45	-0.0148	0.338	0.186	-0.88	-0.996	0.398	-0.42 (inactive)	-0.492	0.172	-0.173 (inactive)
COC(=O)[C@@]1(Cc2ccc(F)cc2)[C@H]2c3cc(C(=O)N(C)C)n(CCn4cc([N+](=O)[O-])nc4C)c3C[C@H]2CN1C(=O)c1ccccc1	-2.34 (inactive)	0.0861	0.496 (inactive)	0.288 (inactive)	0.0718 (inactive)	0.544 (inactive)	0.0938	0.762 (inactive)	-0.00316 (inactive)	-0.683	-0.771	-0.417	0.346	-0.737	0.211	0.443	-0.596 (inactive)	0.0282	-0.54	-0.792 (inactive)
CO[C@H]1O[C@H](CO)[C@@H](OC(=O)Nc2ccc(C(F)(F)F)cc2)[C@H](OC(=O)Nc2ccccc2-c2ccccc2)[C@@H]1OC(=O)Nc1ccccc1-c1ccccc1	0.0065 (inactive)	0.534	4.11 (inactive)	1.04 (inactive)	0.14 (inactive)	0.817 (inactive)	0.672	-0.803 (inactive)	-0.549 (inactive)	-1.23	-1.34	-0.029	-0.745	-0.413	-0.909	-0.58	0.688 (inactive)	-0.172	-0.35	-1.35 (inactive)
CCCC=C(CCC)[C@@H](NC(=O)c1ccccc1)c1ccc(C(=O)OC)cc1	0.119 (inactive)	1.29	-0.072 (inactive)	0.502 (inactive)	-0.0759 (inactive)	-0.289 (inactive)	3.85	-3.83 (inactive)	-3.23 (inactive)	-1.45	-0.185	0.921	-0.535	-0.355	-1.08	-1.59	0.131 (inactive)	-0.515	-1.12	0.18 (inactive)
C=CCC(OC(C)=O)[C@@H]1[C@@H](N(Cc2ccc(-c3cccc(C(F)(F)F)c3)o2)C(=O)Cc2ccc(OC)cc2)c2cc(OCCCO)ccc2N1C(=O)c1ccc2ccccc2n1 (stereo not given in full)	-0.797 (inactive)	-0.0046	0.83 (inactive)	0.74 (inactive)	0.959 (inactive)	0.289 (inactive)	0.342	-0.236 (inactive)	-1.23 (inactive)	-1.45	-0.0093	0.341	0.279	-1.2	-2.3	2.12	0.253 (inactive)	-0.616	1.42	-1.25 (inactive)
CN1C(=O)[C@]2(CCS(=O)(=O)c3ccccc3)N=C(c3ccc(OCCCO)cc3)O[C@@H]2c2ccccc21	-1.06 (inactive)	0.18	29.6 (active)	27.2 (active)	2.49 (inactive)	1.87 (inactive)	-0.0831	0.276 (inactive)	-0.0954 (inactive)	-1.12	-0.189	-1.15	0.881	-2.04	-1.77	-0.447	-0.466 (inactive)	-0.852	0.48	-0.015 (inactive)
C=CCC(OC(C)=O)[C@@H]1[C@@H](N(Cc2ccc(-c3cccc(C(F)(F)F)c3)o2)C(=O)Cc2ccc(F)cc2)c2cc(OCCCO)ccc2N1C(=O)c1ccc2ccccc2n1 (stereo not given in full)	-0.994 (inactive)	-0.024	1.53 (inactive)	-0.0905 (inactive)	-0.592 (inactive)	0.0644 (inactive)	-0.47	0.249 (inactive)	0.919 (inactive)	1.13	0.0993	0.639	0.722	-0.911	-0.733	2.09	0.484 (inactive)	-0.134	0.143	0.14 (inactive)
CC#CCO[Si](C#CCCCCCC)(C(C)C)C(C)C	0.323 (inactive)	-0.0501	0.0926 (inactive)	-0.607 (inactive)	-1.09 (inactive)	0.283 (inactive)	0.393	-1.27 (inactive)	-0.681 (inactive)	-3.5	-0.5	-0.381	-0.23	-1.52	-1.03	-1.15	-0.552 (inactive)	-0.69	-1.3	0.518 (inactive)
COCCOC(=O)N1C(=O)[C@@]2(c3cc(C#Cc4ccc(OC)cc4)ccc31)[C@H](c1ccc(OCCO)cc1)N1[C@H](c3ccccc3)[C@H](c3ccccc3)OC(=O)[C@H]1[C@@H]2C(=O)N1CCCCCCC1	0.543 (inactive)	2.74	2 (inactive)	0.481 (inactive)	0.306 (inactive)	0.0489 (inactive)	1.59	0.928 (inactive)	0.274 (inactive)	1.19	0.571	1.96	0.856	-0.0692	0.81	-0.16	-2.31 (inactive)	-0.684	-1	-0.436 (inactive)
C=CCNC(=O)[C@@H]1[C@H]2C(=O)O[C@H](c3ccccc3)[C@H](c3ccccc3)N2[C@H](c2ccccc2OCCO)[C@@]12C(=O)N(C(=O)OCCOC)c1ccc(C#CCCO)cc12	-0.288 (inactive)	0.209	2.62 (inactive)	1.15 (inactive)	0.123 (inactive)	0.167 (inactive)	0.568	1.57 (inactive)	1.31 (inactive)	0.165	0.614	0.393	1.53	-0.02	-0.615	-0.332	0.507 (inactive)	-0.868	-1.46	-0.0256 (inactive)
C=C(/C(=C/C[C@@H](OC(C)=O)c1ccccc1OCCO)c1cc(C(=O)OC)ccc1OC)C(C)C	0.516 (inactive)	-0.0545	14.6 (active)	2.61 (inactive)	1.4 (inactive)	0.994 (inactive)	0.0105	1.58 (inactive)	-0.286 (inactive)	-1.43	0.793	-0.515	0.561	-3.21	-1.11	0.605	0.118 (inactive)	0.367	-0.503	0.583 (inactive)
CC(C)=CCN(C(=O)C#Cc1ccccc1)[C@H](CO)c1ccccc1	-4.56 (inactive)	-0.0876	16.8 (active)	3.67 (inactive)	-2.25 (inactive)	0.402 (inactive)	0.21	2.15 (inactive)	-1 (inactive)	-3.76	-3.88	-0.522	-5.06	-3.2	-4.1	-3.07	0.983 (inactive)	-1.24	-2.54	-2.45 (inactive)
CC(C)C[C@@H]1NC(=O)[C@H]2C[C@@H](C(=O)NCCCCCCNC(=O)CS)[C@@H](c3ccc(O)cc3)N2C1=O	0.13 (inactive)	-0.0603	7.66 (inactive)	0.64 (inactive)	1.4 (inactive)	-0.0166 (inactive)	0.795	1.64 (inactive)	0.633 (inactive)	0.755	-0.889	0.197	-0.301	-0.397	0.266	-1.74	0.193 (inactive)	0.486	-5.59e-05	0.0225 (inactive)
